Data from the supplement of paper PMC10981050.
Several values for one entry are separate records, joined by “and”; a condition that tells them apart may be missing. Equal values may be shown once.

Legend:
Assay in all cases: cell viability relative to vehicle control; higher = less cytotoxic
Settings in all cases: 10 µM
K562 = test system: K562
Outline: (§1)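 Screening covered the Selleck bioactive, kinase and epigenetic probe libraries, less identity-inconsistent compounds, on CRISPR-edited mutant clones and isogenic wild-type clones of four leukaemia lines. Cells, at 2000 per well in 50 µL medium, received a single 10 µM acoustically dispensed dose. After 48 h the supernatant was removed and CellTiter-Glo luminescence was read. Viability was analysed in Genedata Screener as percent of the on-plate vehicle control.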

MARIMO = test system: MARIMO
Outline: as §1

MOLM14 = test system: MOLM14
Outline: as §1

OCI-AML2 = test system: OCI-AML2
Outline: as §1

| Structure (SMILES) | cell viability (K562; SRSF2 genotype: SRSF2 P95H/wt) | cell viability (K562; SRSF2 genotype: SRSF2 wt/wt) | cell viability (MARIMO; SRSF2 genotype: SRSF2 P95H/wt) | cell viability (MARIMO; SRSF2 genotype: SRSF2 wt/wt) | cell viability (MOLM14; SRSF2 genotype: SRSF2 P95H/wt) | cell viability (MOLM14; SRSF2 genotype: SRSF2 wt/wt) | cell viability (OCI-AML2; SRSF2 genotype: P95H/wt) | cell viability (OCI-AML2; SRSF2 genotype: wt/wt) |
| --- | --- | --- | --- | --- | --- | --- | --- | --- |
| Cc1ccccc1C(C(=O)NC1CCCCC1)N(C(=O)Cn1ccnc1C)c1cccc(F)c1 (stereo unspecified) | 103% and 101% | 97.1% | 99.2% | 98.6% | 100% | 99.8% | 101% | 105% |
| CCN1C(=O)CNc2ncc(-c3ccc(-c4nc[nH]n4)nc3C)nc21 | 13.8% and 18.5% | 23.9% | 27.5% | 27.6% | 9.85% | 11.8% | 8.07% | 16.1% |
| COc1c(O)cc2c(c1O)[C@@H]1O[C@H](CO)[C@@H](O)[C@H](O)[C@H]1OC2=O [Bergenin (Cuscutin)] | 100% and 84% | 86.1% | 89.2% | 99% | 85.6% | 91.9% | 91% | 94.1% |
| CC(C)CN(C[C@@H](O)[C@H](Cc1ccccc1)NC(=O)O[C@H]1CCOC1)S(=O)(=O)c1ccc(N)cc1 [Amprenavir (Agenerase)] | 89.2% and 83.5% | 86.4% | 77.8% | 93.5% | 90.2% | 89.8% | 101% | 99.4% |
| NC(=O)Cc1c[nH]c2ccccc12 [Indole-3-acetamide] | 97.9% and 97.4% | 107% | 98% | 100% | 92.9% | 103% | 107% | 115% |
| C=CC(=O)N1CC(=Cc2ccc([N+](=O)[O-])cc2)C(=O)C(=Cc2ccc([N+](=O)[O-])cc2)C1 | 15.9% and 2.27% | 9.63% | 3.16% | 1.15% | 0.72% | 0.74% | 2.08% | 1.27% |
| CCCCCCCCCCCCCCCCCC(=O)O [Stearic acid] | 107% and 111% | 107% | 107% | 109% | 105% | 108% | 96.4% | 103% |
| CCc1cncnc1N1CCN(Cc2nc3ccc(C(F)(F)F)cc3[nH]2)CC1 | 72.3% and 72.8% | 73.1% | 66.4% | 47.9% | 57.4% | 66.5% | 32.3% | 43.3% |
| NC(=O)[C@H](CCCN=C(N)CCl)NC(=O)c1ccccc1 [Cl-amidine] | 101% and 98% | 95.7% | 101% | 97.2% | 98.4% | 99% | 111% | 102% |
| COc1cccc2cc(-c3nc([C@H]4CC[C@H](C(=O)O)CC4)n4ncnc(N)c34)[nH]c12 | 36.1% and 37% | 32.9% | 51.5% | 47.1% | 29.4% | 24.9% | 26.5% | 27.5% |
| CN(CC(=O)N(Cc1ccc(C2CCCCC2)cc1)c1ccc(C(=O)O)c(O)c1)S(=O)(=O)c1c(F)c(F)c(F)c(F)c1F | 38% and 23.1% | 13.9% | 57.8% | 28.6% | 0.63% | 0.38% | 1.74% | 5.48% |
| O=C(O)Cc1ccccc1Nc1c(Cl)cccc1Cl [Diclofenac Potassium] | 94.4% and 99.1% | 97.2% | 106% | 105% | 93.5% | 100% | 95.3% | 105% |
| Cn1c(=O)c(F)c(Nc2ccc(I)cc2F)c2c(=O)n(C[C@@H](O)CO)cnc21 | 66.4% and 83.6% | 77% | 43.7% | 36.3% | 45.7% | 29.8% | 47.5% | 46.9% |
| CS(=O)(=O)CCNCc1ccc(-c2ccc3ncnc(Nc4ccc(OCc5cccc(F)c5)c(Cl)c4)c3c2)o1 | 54.6% and 37% | 56.7% | 88.7% | 90.3% | 86.2% | 60.6% | 65% | 59.5% |
| CCCCCCCCCCCCCC(=O)OCC(COC(=O)CCCCCCCCCCCCC)OC(=O)CCCCCCCCCCCCC [Tritetradecanoin] | 107% and 104% | 103% | 100% | 107% | 101% | 102% | 102% | 107% |
| CO[C@H]1C[C@@H]2CC[C@@H](C)[C@@](O)(O2)C(=O)C(=O)N2CCCC[C@H]2C(=O)O[C@H]([C@H](C)C[C@@H]2CC[C@@H](OP(C)(C)=O)[C@H](OC)C2)CC(=O)[C@H](C)/C=C(\C)[C@@H](O)[C@@H](OC)C(=O)[C@H](C)C[C@H](C)/C=C/C=C/C=C/1C [Deforolimus (MK-8669)] | 71.2% and 68.8% | 70.8% | 75% | 75% | 54.2% | 60.8% | 67.5% | 64% |
| O=C(O)C1=C(CSc2nnnn2CS(=O)(=O)O)CS[C@@H]2[C@H](NC(=O)[C@H](O)c3ccccc3)C(=O)N12 [Cefonicid sodium] | 103% | 102% | 97.2% | 108% | 96.3% | 105% | 103% | 113% |
| CNC(=O)c1ccc(C)c(-n2c(C)cc(OCc3ccc(F)cc3F)c(Br)c2=O)c1 | 74% and 77.8% | 82.4% | 65.6% | 58.4% | 69.8% | 78.8% | 72.8% | 72.2% |
| COc1cc(Nc2c(C#N)cnc3cc(OCCCN4CCN(C)CC4)c(OC)cc23)c(Cl)cc1Cl [Bosutinib (SKI-606)] | 2.19% and 3.5% | 3.73% | 38.5% | 37.6% | 7.61% | 11.1% | 1.53% | 7.73% |
| CC[C@H]1OC(=O)[C@H](C)[C@@H](O[C@H]2C[C@@](C)(OC)[C@@H](O)[C@H](C)O2)[C@H](C)[C@@H](O[C@@H]2O[C@H](C)C[C@H](N(C)C)[C@H]2O)[C@](C)(O)C[C@@H](C)CN(C)[C@H](C)[C@@H](O)[C@]1(C)O [Azithromycin] | 90.3% and 86.4% | 89.5% | 83.2% | 90.4% | 92.1% | 89.4% | 75.7% | 82.3% |
| COc1ccc2cc3[n+](cc2c1O)CCc1cc2c(cc1-3)OCO2 [Berberrubine] | 104% and 100% | 111% | 112% | 98.3% | 109% | 109% | 103% | 99.1% |
| Cc1ccc(CNc2ncnc3ccc(-c4ccc(CO)o4)cc23)o1 | 97.3% and 96.8% | 101% | 90% | 95.8% | 81.7% | 94.2% | 77.5% | 84.3% |
